Giardia FBPA inh: qHTS Assay for Inhibitors of Fructose-1,6-bisphosphate Aldolase from Giardia Lamblia; hit rate 0.71% among 290,000; Potency, µM (series often up to 59.6 µM), without a hit: at the top dose activity, negative = inhibition, hits mostly inhibitors; A8B2U2; purified Giardia FBPA; note: potency is the fitted concentration of half-maximal effect; nearly all actives have a fitted effect of over 55% in size
Target sequence (A8B2U2 whole entry, looked up): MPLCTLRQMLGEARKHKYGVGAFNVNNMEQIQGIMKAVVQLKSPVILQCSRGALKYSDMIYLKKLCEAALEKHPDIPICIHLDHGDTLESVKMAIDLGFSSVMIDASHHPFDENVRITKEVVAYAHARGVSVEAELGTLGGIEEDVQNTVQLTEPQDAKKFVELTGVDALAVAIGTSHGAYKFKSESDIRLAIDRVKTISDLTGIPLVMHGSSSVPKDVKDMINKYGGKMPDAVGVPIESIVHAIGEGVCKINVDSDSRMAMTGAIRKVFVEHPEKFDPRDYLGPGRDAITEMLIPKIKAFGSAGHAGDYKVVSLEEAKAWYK
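40 nM FBPA preincubated 10 min at RT with compound (up to 57.5 uM final), then substrate plus GAPDH/TPI/NAD/arsenate coupling and diaphorase/resazurin added. Fluorescence read after 20 min at RT, 525/598 nm.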
Pf growth 96h: Primary qHTS for delayed death inhibitors of the malarial parasite plastid, 96 hour incubation | Potency, µM (doses to about 28.7 µM), without a hit: at the top dose activity change, negative = inhibition, actives largely listed as inhibitors | P. falciparum luciferase reporter growth, 96 h | AID 504834, 2011 | hit rate 6.9% among 320,000; note: potency is the fitted concentration of half-maximal effect
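Cell-based qHTS: luciferase-tagged P. falciparum in erythrocytes (2% hematocrit, 0.05% parasitemia final) incubated with compounds for 96 hours, 37 C, 5% CO2; luciferase detection reagent then added and luminescence measured.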
Pf growth 48h: Primary qHTS for delayed death inhibitors of the malarial parasite plastid, 48 hour incubation. P. falciparum luciferase growth in erythrocytes, 48 h. Potency, µM (top dose mostly 28.7 µM), for inactives: top-dose activity change, negative = inhibition, hits mostly inhibitors. hit rate 5.9% among 310,000; note: potency is the fitted concentration of half-maximal effect
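A one-generation exposure of luciferase-tagged malaria parasites in RPMI 1640/Albumax erythrocyte culture, 37 C and 5% CO2. Inhibition is inferred from decreased luminescence after adding detection reagent.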
Sm TGR block: qHTS Assay for the Inhibitors of Schistosoma Mansoni Peroxiredoxins; hit rate 3% among 360,000; Potency, µM (highest dose often 114 µM), for inactives: at the highest dose activity change, negative = inhibition, actives largely listed as inhibitors; Schistosoma mansoni thioredoxin glutathione reductase (TGR), Q962Y6; purified TGR, DTNB reduction, TNB absorbance 405 nm; note: potency is the fitted concentration of half-maximal effect; nearly all actives have a fitted effect of over 60% in size
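TGR 20 nM + NADPH 100 uM (dispensed conc.), cpd preinc 15 min RT; start with NADPH (500 uM addition) then DTNB (15 mM addition). Kinetic TNB absorbance, 405 nm filter. Four-parameter Hill fit across titration.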
HCMV antiviral: qHTS Assay for inhibitors of the human cytomegalovirus (HCMV). hit rate 4.5% among 410,000. AID 1259415, 2018. activity change, negative = inhibition, % at 57.5 µM. HFF cells, HCMV-luciferase reporter, 72 h; active compounds read low; in the data active = activity change below about -60%; inconclusive = no clear call, values can overlap the other calls; inactive = above about -39%
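Screen run at 2 compound doses on HFFs infected with reporter HCMV, MOI 1 PFU/cell. Luciferase activity from cell lysates at 72 h post infection gave inhibition relative to buffer-only and Salinomycin wells.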
Active calls of the source: *; u = inconclusive; x = no result shown; [ ] = another dose, or the depositor's remark. Rows were chosen to be rich in hits. Some 14% of all compounds tested hit in one or more screens of this group. Unless noted, calls come from the whole dose curve; as a rule, active = well fitted curve in the direction sought with a large enough effect; inconclusive = small, poorly fitted or top-dose-only effect, or another doubt; inactive = no such curve, though single readings can be large; an effect the other way counts as inactive or inconclusive. % is set by controls: 0 for no effect and ±100 for the full control effect.

SMILES | Giardia FBPA inh | Pf growth 96h | Pf growth 48h | Sm TGR block | HCMV antiviral
O=c1c(S(=O)(=O)c2ccc(Cl)cc2)cn(Cc2ccccc2)c2ccc(F)cc12 | 1% | 12µM* | u | 6% | -16
Cn1ncc(Cl)c1C(=O)N1CCC(Cc2ccccc2)CC1 | x | 33% | 7% | -4% | 7
COc1ccc(N2CCN(CCNC(=O)Nc3ccc(Cl)cc3)CC2)cc1 | -1% | u | x | -1% | -27
O=c1c(S(=O)(=O)c2ccccc2)cn(Cc2ccccc2)c2cc(N3CCOCC3)c(F)cc12 | x | x | x | 2% | -27
CCc1cccc(NS(=O)(=O)c2ccc3c(c2)n(C)c(=O)c(=O)n3C)c1 | x | x | x | 3% | -32
O=C(c1cccc(F)c1)N1CC(=O)N2[C@@H](CO)[C@@H](c3ccc(Br)cc3)[C@@H]2C1 | x | x | x | x | 0
CC1CCN(C(=O)CCNS(=O)(=O)c2ccc(Br)cc2)CC1 | x | u | u | 4% | -37
CCc1ccc(NC(=O)Cn2nc(C(F)(F)F)c3c2CCCC3)cc1 | x | x | x | 4% | -35
Cc1ccc(NC(=O)COc2ccccc2)c(NC(=O)c2ccccc2C)c1 | x | x | x | x | -64*
CC(C)(C)NC(=O)C(c1cc2ccccc2o1)n1c(-c2ccc(-c3ccccc3)cc2)nc2ccccc21 (centres undefined) | x | x | x | x | 251
COc1cc(NC(=O)c2cc(C)nc3c2c(C)nn3-c2ccccc2Cl)cc(OC)c1 | x | x | x | -3% | -66*
Cc1cc(C(=O)Nc2ccccc2)c2ccccc2n1 | -1% | 13µM* | 11% | 18% | 38
C[C@@H]1CN([C@@H](C)CO)C(=O)c2cc(C#CC3CCCCC3)cnc2O[C@@H]1CN(C)S(=O)(=O)c1ccc(F)cc1 | x | x | x | x | 11
Cn1c(=O)oc2cc(NC(=O)CCl)ccc21 | -9% | 6.6µM* | 5.2µM* | 10µM* | -106*
O=c1[nH]c(CSc2nc3ccccc3[nH]2)nc2c1cnn2-c1ccccc1 | 5% | u | -4% | -2% | -86*
COc1ccc(NC(=O)CCc2c(C)nc3c(c2C)c(=O)n(C)c(=O)n3C)c(OC)c1 | x | x | x | 7% | -76*
O=C(NCCCN1CCOCC1)C(=O)N/N=C/c1c(Cl)cccc1Cl | 1% | 4% | -10% | x | -39
CC(=O)c1c(C)[nH]c(C(=O)OCC(=O)Nc2ccc3[nH]c(=O)[nH]c3c2)c1C | x | 17% | 3% | -16% | 64
COc1cc(OC)cc(-c2cc3nc(C)c(CCC(=O)NCc4ccc(Cl)cc4)c(C)n3n2)c1 | x | x | x | 0% | -61*
CCOC(=O)Cc1csc(NS(=O)(=O)c2ccc(OC)cc2)n1 | 4% | -44%[5.75 µM] | 6% | x | 1
CSc1ccccc1OCc1cc(C(=O)NCc2cccc(C)n2)no1 | 3% | 4.1µM* | -9% | -2% | 69
COc1cc(C(=O)N[C@H](C(=O)NC(C)C23CC4CC(CC(C4)C2)C3)C(C)C)cc(OC)c1OC (some centres undefined) | 3% | u | x | 1% | -21
CC(C)c1ccc(Cc2cn3cc(-c4cc5ccccc5oc4=O)nc3s2)cc1 | x | x | x | -3% | -78*
CCOP(=O)(OCC)c1ccc2c(c1)C(=O)c1ccccc1CC2 | x | 4.1µM* | -3% | 0% | 11
COc1cccc(NC(=O)CSc2nc(=O)n(Cc3ccncc3)c3c2CCC3)c1 | x | x | x | -7% | -14
SMILES | Giardia FBPA inh | Pf growth 96h | Pf growth 48h | Sm TGR block | HCMV antiviral
COc1ccc(CC(=O)Nc2ccc3nc(Nc4ccc(OC)cc4)cc(C)c3c2)cc1 | x | x | x | -2% | -86*
CCOC(=O)C1(Cc2cccc(OC)c2)CCCN(C(=O)CCc2cccnc2)C1 (centres undefined) | 2% | -5% | u | 7% | 150
CCN(c1cccc(C)c1)S(=O)(=O)c1cc(CN2C(=O)c3cccnc3C2=O)ccc1OC | 0% | -7% | -10% | -11% | 11
O=C(Cn1nc(C(F)(F)F)c2c1CCC2)NCc1ccc(Cl)cc1 | 0% | 2% | 10% | 2% | -19
CC(C)c1ccc(-c2nc(N3CCCCC3)[nH]c(=O)c2C#N)cc1 | -2% | -12% | -23% | -14% | 92
Oc1c(Br)cc(Br)cc1C=Nc1cccc2ncccc12 | x | x | x | x | 56
O=S(=O)(c1ccc(Br)cc1)N1CCCN(Cc2ccccc2F)CC1 | 6% | 6.6µM* | 40% | -13% | 28
CCCCCCCCC(c1nc2ccccc2[nH]1)N1CCN=C1c1cc2ccccc2[nH]1 (centres undefined) | x | x | x | x | -103*
O=c1c2ccccc2sn1-c1ccc(Cl)cc1 | x | x | x | x | -35
Cc1cc(C)c(C(=O)O)c(Cl)n1 | u | 22% | 38% | 40µM* | -21
O=c1c(S(=O)(=O)c2cccc(Cl)c2)cn(Cc2ccccc2)c2cc(N3CCCCC3)c(F)cc12 | x | x | x | -2% | -65*
COc1ccc(CNCCc2c[nH]c3ccccc23)c(OC)c1OC | 0% | u | -10% | -19% | 15
CSc1ccccc1OCc1cc(C(=O)NC(C)Cc2cccc(C)n2)no1 (centres undefined) | -1% | u | 10µM* | -1% | 20
COc1ccc(C(C(=O)NC2CCCCC2)N(C(=O)c2ccco2)c2ccc(-n3cnnn3)c(C)c2)cc1 (centres undefined) | x | x | x | x | -17
Cc1cncc(NCc2cccc(Cl)c2)n1 | x | x | x | x | -20
Cc1cccc(C)c1NC(=O)N1CCC(C(=O)c2ccc(F)cc2)CC1 | -4% | -7% | -9% | -3% | 35
COc1ccc(CCNC(=O)c2cc3c(=O)n(C)c4cc(Cl)ccc4c3s2)cc1OC | x | x | x | 12% | -24
C=C(C)Cc1c(C)c(C#N)c2[nH]c3ccccc3n2c1=O | u | -16% | 14% | -13% | -66*
O=C(NCC(c1cccs1)N1CCOCC1)C1CCN(S(=O)(=O)c2c(Cl)cccc2Cl)CC1 (centres undefined) | x | u | 13µM* | 1% | -24
CC(C)N(Cc1nccn1C)C(=O)c1cc(COc2cccc(C(F)(F)F)c2)on1 | 4% | -14% | 10% | 2% | -18
CC(C)CC(=O)N1CCN(c2ccc(NC(=O)c3ccco3)cc2)CC1 | x | 9.3µM* | u | 0% | -21

Assay outcomes (PubChem)
